Experimental data from PubChem BioAssay (NCI).
Compounds without any hit were thinned out: in the full panel of roughly 83,000, 20% have a hit.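 Values shown are percent growth following 48 h exposure of cells in 96-well plates to a single concentration of compound; below 10 was considered active.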 The source made the active and inactive calls.

Tested on: HL-60(TB) leukemia
Test: NCI-60 one-dose screen, 48 h (100 = growth as untreated, 0 = no growth, -100 = all killed)
Details: 10 µM unless noted

Row | Compound | growth
1 | COc1ccc(C#Cc2ccc(=O)oc2-c2cc(OC)c(OC)c(OC)c2)cc1O | 23.5% (inactive)
2 | O=C(N/N=C/c1c(Cl)cccc1Cl)c1ccc(C(F)(F)F)nc1Nc1cccc(C(F)(F)F)c1 | -44.5% (active)
3 | COc1cc(NCCCN)c2ncccc2c1 | 68% (inactive)
4 | NC1=C(C/C(N)=N\O)C(c2ccccc2Cl)c2c(ccc3ccccc23)O1 (stereo not given) | 84.9% (inactive)
5 | COC(=O)C(C)[C@H]1CC[C@@H]2[C@]1(C)CC=C1[C@]23C=C[C@]2(C[C@@H](OC(C)=O)CC[C@]12C)C(C(=O)OC)C3C(=O)OC (stereo not given in full) | 66.9% (inactive)
6 | C=C(C)[C@@H]1CC[C@]2(CN)CC[C@]3(C)[C@H](CC[C@@H]4[C@@](C)(CCCN)[C@H](C(=C)C)CC[C@]43C)[C@@H]12 | 53.3% (inactive)
7 | C=CC(=O)NCCOc1cccc(Nc2cc(NCCCNC(=O)C3CCC3)c(Br)cn2)c1 | -55% (active)
8 | C=C1C(=O)O[C@H]2[C@H]1CC/C(CNC(=O)c1cccc3ccccc13)=C\CC[C@@]1(C)O[C@@H]21 | -23.9% (active)
9 | Clc1cccc(Cl)c1C(Nc1nc2ccccc2s1)Nc1nc2ccccc2s1 | 105% (inactive)
10 | CN(Cc1ccccc1)c1nc(Cl)c(C2CC(c3ccc(F)cc3)=NN2C=O)s1 (stereo not given) | 102% (inactive)
11 | COc1ccccc1C(=O)/C=C/c1ccccc1 | 77% (inactive)
12 | C[C@H]1C(=O)N2c3ccccc3[C@@]3(O)C[C@@H](n4cnc5ccccc5c4=O)C(=O)N1[C@@H]23 | 64.6% (inactive)
13 | CCCc1cc(CCC)n2nc(N)nc2n1 | 105% (inactive)
14 | OCCn1cccn1 | 99.2% (inactive)
15 | CN=S(=O)(OCCCCCOS(=O)(=NC)c1ccc(C)cc1)c1ccc(C)cc1 (stereo not given) | 70.7% (inactive)
16 | O=C(O)c1ccc(-n2cc(/C=N/Nc3ccc(F)cc3)c(-c3cccc(C(F)(F)F)c3)n2)cc1 | 34.3% (inactive)
17 | CC(=O)c1c(Nc2ccc(F)c(F)c2F)[nH]c2c(F)cc(F)cc2c1=O | -48% (active)
18 | c1ccc(C(=NNc2nc3ccccc3o2)c2ccccn2)nc1 | -11.8% (active)
19 | O=S(=O)(O)c1ccc(N=Nc2ccc(N=Nc3cccc4ccccc34)c(S(=O)(=O)O)c2)cc1 | 105% (inactive)
20 | COC1=C(C)C(=O)N2[C@@H]1[C@H](c1ccccc1)OC21C=CC(=O)C=C1 | -11.2% (active)

Row | Compound | growth
21 | FC(F)(F)c1ccc(Cn2cc(CSc3nc4ccccc4s3)nn2)cc1 | 97.9% (inactive)
22 | CN1CCN(CCCN2c3ccccc3Sc3ccc(C(F)(F)F)cc32)CC1 | 83.8% (inactive)
23 | N#CC1=C(N)Oc2c(ccc3ccccc23)C1c1cc2ccccc2n2nnnc12 (stereo not given) | -32.7% (active)
24 | O=C(Nc1ccc(I)cc1)c1cccc([N+](=O)[O-])c1O | 9.44% (active)
25 | CC(=O)OC[C@]12CC[C@@H](C(=O)CBr)[C@@H]1[C@H]1CC[C@@H]3[C@@]4(C)CC[C@H](OC(C)=O)C(C)(C)[C@@H]4CC[C@@]3(C)[C@]1(C)CC2 | 63.8% (inactive)
26 | COc1ccc2cc(-c3ccc(-c4ccc(C(=N)N)s4)s3)ccc2c1 | 36.5% (inactive)
27 | Cc1ccc(-c2nc3nc(-c4ccc(Cl)cc4)nc(N4CCCNCC4)c3o2)cc1 | -67.6% (active)
28 | NS(=O)(=O)c1ccc(CN2C(=O)c3cccc4cccc(c34)C2=O)cc1 | 98.6% (inactive)
29 | CCCNc1nc(C)[nH]c(=O)c1S | 92.1% (inactive)
30 | CCc1ccc(-c2ccc(-n3nc(C)c4c(N)nc(Cc5ccccc5)nc43)cc2)cc1 | 65% (inactive)
31 | CC1=NN(c2cccc(Cl)c2)C(=O)/C1=C\c1cn(CC(O)CN2CCCCC2)c2ccccc12 (stereo not given) | 25.7% (inactive)
32 | C=C1C(=O)O[C@H]2[C@H]1CC/C(Cn1cc(-c3ccc(F)cc3)nn1)=C\CC[C@@]1(C)O[C@@H]21 | -18.8% (active)
33 | OC(c1ccccc1)c1ccccn1 (stereo not given) | 99.9% (inactive)
34 | N#CN1CCC[C@H]1C(=O)N1CCc2c(-c3[nH]nc4ncccc34)cccc21 | -30.7% (active)
35 | Cc1cc(Cc2cc(C)c(N)cc2N)c(N)cc1N | 85.6% (inactive)
36 | COC(=O)Cc1nc(C#N)c(N(C)C)o1 | 99.5% (inactive)
37 | O=C(Nc1cc([N+](=O)[O-])c2[nH]c(=O)c3ccccc3c2c1)C(F)(F)F | 94.4% (inactive)
38 | C=CC(C)(O)CC/C=C(\CO)C(=O)OC1C(C)OC(O[C@](C)(C=C)CC/C=C(\CO)C(=O)O[C@H]2C[C@@]3(C(=O)OC4OC(CO)C(O)C(O)C4OC4OC(C)C(OC5OC(CO)C(O)C5O)C(OC5OC(CO)C(O)C(O)C5O)C4O)C(CC2(C)C)C2=CCC4[C@@]5(C)CC[C@H](OC6OC(COC7OC(C)C(O)C(O)C7OC7OCC(O)C(O)C7O)C(O)C(O)C6NC(C)=O)C(C)(C)C5CC[C@@]4(C)[C@]2(C)C[C@H]3O)C(O)C1O (stereo not given in full) | -52.5% (active)
39 | C=CCc1c2c(c(OC)c3ccoc13)C(=O)/C(=C/c1ccccc1OC)O2 | 68.8% (inactive)
40 | COc1cc2oc(-c3cccc(C(=O)Nc4ccc(C)cc4)c3)cc(=O)c2c(OC)c1OC | 7.26% (active)
